# Measurements published in PubChem BioAssay (Tox21).
# Results filed as inconclusive are left out. Entries that show only a call come without a potency. A number with no mark means an inactive call. Calls of active or inactive are those of the source. The call rests on the fitted dose curve.
# Assay: qHTS assay to identify small molecule agonists of H2AX - cell viability counter screen (AID 1224847); further: top concentration of the series differs between compounds; nearly all actives have a fitted effect of over 30% in size
# Details: CHO-K1 viability, CellTiter-Glo luminescence, 3 h; series mostly up to 154 µM; activity change, negative = cytotoxicity: at the top concentration
# Source text: National Center for Advancing Translational Sciences [NCATS]
# NIH Chemical Genomics Center [NCGC]
# U.S. Environmental Protection Agency [EPA]
# National Institutes of Environmental Health Sciences [NIEHS]
# National Toxicology Program [NTP]
# U.S. Food and Drug Administration [FDA]
# HTRF phospho-H2AX (Ser139) assay (Cisbio Bioassays, US) enables the quantitative detection of the histone variant H2AX when phosphorylated on serine 139. When double-stranded DNA breaks, either by ionizing radiation or endogenous physiological processes, H2AX becomes phosphorylated at Ser139. This phospho-Ser139 serves as a sensitive biomarker for the detection of such breaks, localizing the site of DNA repair. So, HTRF phospho-H2AX Ser139 is a pertinent assay to study genome stability, the cell cycle, DNA repair, and it serves as a biomarker for cancer, and to understand aging. Wild type CHO-K1 cells were used to identify the inducers of Phospho-H2AX Ser 139 from the Tox21 compound collections. Also cytotoxicity of the Tox21 10K compound library against the CHO-K1 cell line was tested by measuring the cell viability using CellTiter-Glo assay (Promega, Madison, WI).
# Tox21 Assay Protocol Summary:
# The CHO-K1 cells suspended in culture medium containing 10% FBS were dispensed at 1000 cells/ 3 ul/well in 1536-well white wall/solid bottom plates (Greiner Bio-One North America, NC) using a Multidrop Combi (Thermo Fisher Scientific Inc., Waltham, MA). After the assay plates were incubated at 37C overnight, 23 nl of compounds at 15 concentrations (from 5-48 columns) or positive control (from 1 to 4 columns) were transferred to the assay plates using a Pintool station (Wako, San Diego, CA) into each well resulting in a final DMSO concentration of 0.76%. After 3hr incubation at 37C, 3 uL/well CellTiter-Glo luminescent cell viability reagent (Promega Corporation, Madison, WI) was added using a Flying Reagent Dispenser (FRD) (Aurora Discovery, CA). After incubation at room temperature for 30 min, the luminescence intensity was read using a ViewLux plate reader (PerkinElmer, Waltham, MA).
SMILES,Potency,"activity change, negative = cytotoxicity"
Nc1ncc([N+](=O)[O-])s1,inactive,
C=CCN=C=S,inactive,
CCSC(=O)N1CCCCCC1,inactive,
Sc1ccccc1,inactive,
N#CN=C(N)N,inactive,
OCCCCO,inactive,
Cc1cc(Cl)ccc1OC(C)C(=O)O (stereo not given),inactive,
COC(=O)Nc1cccc(OC(=O)Nc2cccc(C)c2)c1,inactive,
Cl[C@H]1OCCO[C@@H]1Cl,inactive,
COP(=S)(OC)Oc1ccc(SC)c(C)c1,inactive,
Cc1ccc(O)c(C)c1,inactive,
CC(C)(C)C(=O)CCl,inactive,
CNC(=O)O/N=C/C(C)(C)S(C)=O (stereo not given),inactive,
CC12CC1(C)C(=O)N(c1cc(Cl)cc(Cl)c1)C2=O (stereo not given),inactive,
O=[N+]([O-])c1cc([As](=O)(O)O)ccc1O,inactive,
CN1C(=O)CCS(=O)(=O)C1c1ccc(Cl)cc1 (stereo not given),inactive,
CC(=O)/C=C/c1ccccc1,inactive,
N#Cc1cccc(C#N)c1,inactive,
COP(=S)(OC)SCN1C(=O)c2ccccc2C1=O,inactive,
CNC(=O)O/N=C(\SC)C(=O)N(C)C,inactive,

SMILES,Potency,"activity change, negative = cytotoxicity"
O=C(O)CCCc1ccc(N(CCCl)CCCl)cc1,inactive,
CN(C)C(=O)Cl,inactive,
CCCCCCCCCCCCCCCCCC(=O)O,inactive,
COc1cc(-c2ccc(N)c(OC)c2)ccc1N,inactive,
Cc1ccc(N)cc1,inactive,
Clc1cnc(Oc2ccc(Oc3ncc(Cl)cc3Cl)cc2)c(Cl)c1,,0.279% [at 70.9 µM]
CC(=O)C1CCOC1=O (stereo not given),inactive,
CNCC(O)c1ccc(O)cc1 (stereo not given),inactive,
C=CC#N,inactive,
C=CC(=O)OCC(CC)CCCC (stereo not given),inactive,
C/C=C/c1ccc2c(c1)OCO2,inactive,
CC[N+](=O)[O-],inactive,
[N-]=[N+]=CC(=O)OC[C@H](N)C(=O)O,inactive,
Cc1cccc(N)c1C,inactive,
O=C(O)C(Br)Br,inactive,
OCC(O)CCl (stereo not given),inactive,
O=P1(NCCCl)OCCCN1CCCl (stereo not given),inactive,
NNc1ccccc1,inactive,
O=[N+]([O-])c1ccc(Cl)cc1,inactive,
ClC(Cl)c1ccccc1,inactive,
